Compound activity as filed in PubChem BioAssay.
An excerpt weighted towards active compounds, which were near 3.1% of everything screened.
Neddylation inh = blocks human cullin neddylation; P61081+Q13564; TR-FRET cullin neddylation, biochemical; calls only at 25 µM; hit rate 0.58% among 360,000; AID 651699; in the data active means inhibition above about 36%
KLK7 zymogen act = activators of human kallikrein-7 zymogen; P49862; purified proKLK7, EDANS-DABCYL substrate fluorescence; 100% is mature enzyme control, 0% vehicle; activation, % at 7 µM; hit rate 0.9% among 370,000;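 active means activation above the mean of all tested compounds plus 3 SD, computed per campaign excluding outliers beyond control limits, cut at about 13% in these data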
Target sequence (P49862 whole entry, looked up): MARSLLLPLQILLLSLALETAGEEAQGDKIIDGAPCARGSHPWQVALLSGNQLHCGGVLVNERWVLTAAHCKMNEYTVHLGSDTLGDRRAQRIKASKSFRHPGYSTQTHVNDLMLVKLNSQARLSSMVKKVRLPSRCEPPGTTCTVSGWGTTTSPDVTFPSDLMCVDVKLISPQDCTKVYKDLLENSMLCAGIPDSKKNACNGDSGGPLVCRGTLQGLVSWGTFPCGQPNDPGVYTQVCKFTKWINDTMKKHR
UHRF1 MBD2 ctr = human UHRF1 methylated DNA binding inhibitors | Q96T88 | UHRF1 binding to methylated oligo, TR-FRET | inhibition, % at 4.4 µM | hit rate 0.75% among 370,000;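 further: UHRF1 SRA domain binding a hemimethylated CpG hairpin DNA probe; 0% = median of test compound wells and 100% = reference inhibitor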
Rin1-Abl PPI inh = human Rin1-Abl interaction inhibition; inhibition, % at 7.35 µM; AID 588664; TR-FRET Rin1/Abl binding, biochemical; P00519+Q13671; hit rate 0.4% among 360,000; in the data active means inhibition above about 5%, passing the limit was not always enough
MBD2 inh = inhibitors of human MBD2 binding to methylated oligonucleotide; inhibition, % at 4.4 µM; hit rate 0.31% among 370,000; AID 686964; TR-FRET; Q9UBB5; in the data active means inhibition above about 13%
LEDGF integ inh = blocks HIV-1 LEDGF/p75-dependent DNA integration; TR-FRET IN-LEDGF/p75 DNA integration, Eu/Cy5; AID 743269; inhibition, % at 3.7 µM; hit rate 0.64% among 370,000;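 active means inhibition above the screen-wide mean plus 3 SD, cut at about 13% in these data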;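 further: signal is the Cy5 over europium emission ratio at 671 and 618 nm; 0% = plate median of compound wells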
proKLK7 act conf = proKLK7 activation, confirmation; shares compounds with KLK7 zymogen act; purified proKLK7, EDANS-DABCYL substrate fluorescence; scaled: vehicle 0, mature enzyme 100; activation, % at 7 µM; hit rate 68% among 3,200; AID 686949;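 active means activation, as change over the incubation, above the mean of all tested compounds plus 3 SD, cut at about 13% in these data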
EDANS-DABCYL int = fluorescence interference counter-screen for KLK7 activators; hit rate 80% among 3,200; EDANS-DABCYL substrate fluorescence interference, no enzyme, 4 h; solvent 0%, active enzyme control 100%; activation, % at 7 µM; AID 686952; shares compounds with KLK7 zymogen act;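 active means activation above the all-compound mean plus 3 SD, ignoring values outside control-based bounds, cut at about 4.8% in these data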;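 further: value is the 4 h activation minus the activation read at time zero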
K7 EDANS ctr = EDANS fluorescence interference in dose response, no enzyme. shares compounds with KLK7 zymogen act. EDANS-DABCYL peptide fluorescence interference. EC50, µM. hit rate 20% among 250. AID 720493;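 active means compounds that raise the fluorescence signal in this interference counterscreen, with EC50 at or below 10 µM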;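 further: intact quenched peptide substrate alone read at 355 nm excitation and 520 nm emission; signal is fluorescence gain from T0 to T4 after four hours at room temperature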
UHRF1 DNA bind = inhibits human UHRF1 binding to methylated oligonucleotide, MBD2 counter-screen; shares compounds with MBD2 inh; TR-FRET; inhibition, % at 4.4 µM; hit rate 25% among 1,000;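 further: UHRF1 SRA domain binding a labeled hemimethylated CpG hairpin DNA; 0% = vehicle only and 100% = reference inhibitor with vehicle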
MBD2 confirm = MBD2-DBD methyl-DNA binding inhibition, TR-FRET confirmation. shares compounds with MBD2 inh. TR-FRET MBD2-DBD binding to methylated oligonucleotide. inhibition, % at 4.4 µM. hit rate 26% among 1,000. AID 720531; in the data active means inhibition above about 14%
IN multimer act = HIV-1 integrase multimerization activation, counter-screen | shares compounds with LEDGF integ inh | TR-FRET HIV-1 integrase multimerization, biochemical | activation, % at 7.7 µM | hit rate 17% among 2,000 | AID 1053131; in the data active means activation above about 8.9%
TRFRET interf = counter-screen for LEDGF/p75 integration inhibitors: TR-FRET optical interference | shares compounds with LEDGF integ inh | TR-FRET optical interference counterscreen, HIV-1 IN multimerization | inhibition, % at 7.7 µM | 2,000 tested, under 10 active | AID 1053135;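 active means inhibition above the mean over all tested compounds plus 3 SD, which no compound reached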;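 further: 0% = integrase with antibodies and DMSO and 100% = antibodies without integrase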
IN-LEDGF confirm = confirmation of HIV-1 LEDGF/p75-dependent integration inhibitors. shares compounds with LEDGF integ inh. TR-FRET LEDGF/p75-dependent HIV-1 integration, biochemical. inhibition, % at 3.7 µM. hit rate 36% among 2,000. AID 1053136; in the data active means inhibition above about 14%
Active calls of the source: *; i = inactive; . = no result given. Unless noted, no stated cut-off is given here; in the data, active means inhibition above about 21%; inactive means the rest.

SMILES	Neddylation inh	KLK7 zymogen act	UHRF1 MBD2 ctr	Rin1-Abl PPI inh	MBD2 inh	LEDGF integ inh	proKLK7 act conf	EDANS-DABCYL int	others
O=C1/C(=C/c2ccco2)Oc2c1ccc(O)c2CN1CCCCC1	i	14*	14	0	1	22*	67*	73*	IN multimer act=13*;TRFRET interf=-65;IN-LEDGF confirm=23*
O=S(=O)(c1cc(O)ccc1O)c1cccc2c(S(=O)(=O)c3cc(O)ccc3O)cccc12	i	1	33*	-1	20*	16*	.	.	UHRF1 DNA bind=37*;MBD2 confirm=17*;IN multimer act=22*;TRFRET interf=-109;IN-LEDGF confirm=41*
COC(=O)[C@H](C(C)C)N(CCCc1cn(CC2CCCCC2)nn1)S(=O)(=O)c1ccc(F)cc1Br	.	0	10	.	-5	8	.	.
COCC[N+]1(C)CCCCC1	i	0	1	2	-1	-2	.	.
CC(C)N(C(=O)[C@H]1C[C@H](CC(=O)NCCc2ccccn2)C(=O)N2CCc3c([nH]c4cc(-c5ccco5)ccc34)[C@]12C)C(C)C	.	184*	-1	3	0	9	29*	30*
Cc1cc(=O)oc2c(N)c(O)ccc12	i	5	-5	-2	-2	-7	.	.
CCOC(=O)N1CCN(CC(O)c2ccc3cc[nH]c3c2)CC1 (configuration not stated)	i	1	-1	0	-3	1	.	.
CC(C)Sc1nc(N2CCOCC2)c2c(c1C#N)CC(C)(C)N(C)C2	i	35*	4	-4	-2	-1	0	1
N#C/C(=C(/O)CCCl)c1ccccn1	.	209*	-5	3	-6	-5	389*	395*
O=C(C[C@@H]1C/C=C\C[C@H](Cc2ccc(F)cc2)C(=O)OC[C@H]2CCCN2C1=O)NCCO	i	1	2	-2	-7	8	.	.
CCC(=O)Oc1ccc2c(c1)O/C(=C\c1ccco1)C2=O	i	51*	20	-3	5	25*	478*	467*	IN multimer act=7;TRFRET interf=-36;IN-LEDGF confirm=10
O=C(CCc1nc2ccccc2c(=O)[nH]1)N1CCN(S(=O)(=O)c2ccc(Cl)c(C(F)(F)F)c2)CC1	i	0	-3	-1	0	0	.	.
CC(C)[C@H](NC(=O)N1CCn2c1nc1ccccc12)C(=O)NC1CCCCC1	i	0	1	6	-1	1	.	.
CCN(CC)C(=O)[C@H]1C[C@H](CC(=O)NCCc2ccccn2)C(=O)N2CCc3c([nH]c4cc(-c5ccco5)ccc34)[C@]12C	.	147*	0	-4	-3	65*	64*	79*	IN multimer act=0;TRFRET interf=-1;IN-LEDGF confirm=-5
N=C1/C(=C\c2coc3ccccc3c2=O)C(=O)N=C2SC=CN12	i	23*	-13	-3	-6	15*	33*	32*	IN multimer act=3;TRFRET interf=-15;IN-LEDGF confirm=26*
O=C(O)C(Nc1nc(C(F)(F)F)nc2ccccc12)c1ccccc1 (configuration not stated)	i	1	-2	2	-2	1	.	.
CC(=O)NC12CC3CC(C1)CC(C(=O)Oc1ccc(N(C)S(=O)(=O)c4cc(C)ccc4C)cc1)(C3)C2	i	1	0	1	-3	-1	.	.
